USP10 inh: inhibitors of human USP10 deubiquitinase; Q14694; purified USP10, Ub-rhodamine fluorescence, 60 min; inhibition, % at 20 µM; 1.1% of 47,000 active
OTUD3 inh: human OTUD3 deubiquitinase inhibition; 0.7% of 47,000 active; AID 1645858; inhibition, % at 25 µM; purified OTUD3, Ub-rhodamine fluorescence, 2 h; Q5T2D3
USP7 inh: blocks human USP7 ubiquitin-rhodamine cleavage | Q93009 | purified USP7, Ub-rhodamine cleavage fluorescence | inhibition, % at 20 µM | 0.3% of 47,000 active | AID 1645854
USP8 inh: human USP8 deubiquitinase inhibition | P40818 | purified USP8, Ub-rhodamine cleavage fluorescence, 30 min | inhibition, % at 20 µM | 4.2% of 47,000 active | AID 1645853
UCHL1 inh: human UCHL1 deubiquitinase inhibition | purified UCHL1, Ub-rhodamine cleavage fluorescence | inhibition, % at 20 µM | 0.2% of 47,000 active
Target sequence (P09936 whole entry, looked up): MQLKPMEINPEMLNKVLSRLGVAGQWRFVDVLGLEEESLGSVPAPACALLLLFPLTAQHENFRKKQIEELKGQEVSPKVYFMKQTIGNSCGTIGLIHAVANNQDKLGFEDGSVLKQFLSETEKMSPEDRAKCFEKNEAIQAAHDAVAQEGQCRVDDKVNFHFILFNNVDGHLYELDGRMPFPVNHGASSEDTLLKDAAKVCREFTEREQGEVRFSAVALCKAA
* = called active by the depositor; . = no result given. Compounds with a hit are over-represented: about 5% of the library has one in this group of screens. Cut-off read from the data, not from the text of the source: active = inhibition above about 30%; inactive = the rest.

SMILES	USP10 inh	OTUD3 inh	USP7 inh	USP8 inh	UCHL1 inh
COc1cc2c(cc1OC)CN(C(=O)CCS(=O)(=O)c1ccc(Cl)cc1)CC2	-2	-20	-3	76*	0
CC(OC(=O)c1cc(S(=O)(=O)Nc2ccccc2F)ccc1Cl)C(=O)Nc1ccc([N+](=O)[O-])cc1C(F)(F)F (stereo not drawn)	36*	5	2	-97	6
O=C(Cn1c(=O)n(CC(=O)NC2CCCC2)c(=O)c2ccccc21)Nc1ccc(F)cc1	16	41*	2	37*	-2
Cc1ccccc1OCCN1C(=O)C2CN(C(N)=O)CCN2C1=O (stereo not drawn)	6	13	2	42*	4
COc1ccc(-c2cc3nc([C@H](C)NC(=O)Cc4cccc(F)c4)nn3cn2)cc1	29	17	52*	9	38*
O=C(CCCn1c(=O)c2ccccc2n(CC(=O)Nc2ccc(Br)cc2F)c1=O)NCc1ccccc1Cl	-3	11	0	1	0
Cc1ccc(NCc2cc3c(C(C)(C)C)nn(-c4ccc(Cl)cc4)c3[nH]c2=O)cc1C	9	14	4	88*	-1
O=C(Nc1ccc2c(c1)OCO2)c1cncc(NS(=O)(=O)c2ccc3c(c2)OCCO3)c1	-8	-50	-13	45*	-6
Cc1cc(NC(=O)c2cc(-c3cccnc3)n[nH]2)ccc1Br	38*	18	39*	98*	16
Cc1cccc(NC(=O)CCc2nnc3c(=O)n(-c4ccc(C)c(C)c4)ccn23)c1	0	5	4	36*	-1
CNC(=O)c1cc2c(Cl)ccc3c2n1CCO3	-2	-7	.	-3	0
CCOC(=O)c1cc2c(ccn2C)n1CC(=O)N(Cc1ccc(Cl)cc1)c1ccccc1	-7	-34	-60	57*	-17
Cc1ccc(-n2cc(C(=O)N3CCN(c4ccccc4)CC3)nn2)cc1	6	8	2	40*	0
Cc1ccccc1CNC(=O)CCc1c(C)nn(-c2cc(N3CCCC3)ncn2)c1C	-2	-3	-2	-11	-2
O=c1c(NCCCN2CCCC2)nc2ccncc2n1Cc1ccccc1	-5	-18	-28	-3	1
Cc1cc(C)cc(NC(=O)Cc2csc(NC(=O)Nc3cccc(Cl)c3)n2)c1	2	17	10	25	1
Cc1ccc(C(=O)c2cn(CC(=O)Nc3ccccc3C)c3ccc(C)cc3c2=O)cc1	6	-31	3	-4	-2
Cc1ccc2c(=O)c(C(=O)N3CCCCC3)cn(CC(N)=O)c2n1	1	1	-1	4	-3
Cc1ccc(S(=O)(=O)c2nnn3c2nc(NCc2ccc(F)cc2)c2ccccc23)cc1C	-4	9	5	51*	0
COc1ccc(NC(=O)C2CCCN(S(=O)(=O)N3CCC(C)CC3)C2)c(OC)c1 (stereo not drawn)	-3	-4	-5	44*	-3
COc1ccc(Cn2nnc(C(=O)NC3CCCCC3)c2-n2cccc2)cc1	3	22	-7	49*	19
CC(=O)Nc1ccc(S(=O)(=O)Nc2cncc(C(=O)NCc3ccc4c(c3)OCO4)c2)cc1	-2	7	7	6	3
O=C(CNC(=O)c1ccc2nc(-n3cccc3)sc2c1)NCc1ccccc1	-3	-30	.	39*	5
COc1ccccc1CNC(=O)CCn1c(=O)c2ccccc2n(Cc2ccccc2C#N)c1=O	4	13	5	2	1
COc1ccc(CCNC(=O)CCCn2c(SCC(=O)NCc3ccco3)nc3ccccc3c2=O)cc1OC	5	37*	-5	-6	-1
SMILES	USP10 inh	OTUD3 inh	USP7 inh	USP8 inh	UCHL1 inh
COc1ccc(Cc2nnc(Nc3ccccc3)[nH]c2=O)cc1	3	11	4	51*	-1
O=C(Nc1cc(S(=O)(=O)N2CCOCC2)ccc1N1CCOCC1)c1cc2c(s1)CCCC2	5	7	10	14	8
Cc1ccc(S(=O)(=O)N2CCN(S(=O)(=O)N3CCCCCC3)CC2)cc1	18	8	6	31*	2
COc1cc2c(oc(=O)c3cc(C)cc(OC)c32)c2c([C@@H]3OC(C)[C@@H](O)[C@@](C)(O)C3O)ccc(O)c12 (stereo partly drawn)	4	-4	-25	59*	17
CCOc1ccccc1NC(=O)Cn1c(=O)n(CCC(=O)NC2CCCC2)c(=O)c2ccccc21	2	17	3	26	1
c1ccc(-c2csc3nc(CN4CCCCC4)nc(Oc4ccc5c(c4)OCO5)c23)cc1	4	6	16	10	9
O=C(c1ccnc(N2CCCC2)c1)N1CCOC2(CC=CCN(Cc3ccccc3)C2=O)C1 (stereo not drawn)	-1	-1	-8	-6	-1
CC1CCc2nn(CC(=O)NCc3cccnc3)cc2C1 (stereo not drawn)	0	1	3	0	0
O=C(O)c1ccc(Oc2nccnc2N2CCCCC2)cc1	-4	-8	1	-155	-3
COc1ccc(CCN2C[C@H]3CCN(C(=O)C4CCC4)CC[C@H]3S2(=O)=O)cc1	-1	-2	-2	-53	-3
N#Cc1c(-c2ccc(F)cc2)c2c([nH]c1=O)-c1ccccc1OC2	16	0	-7	65*	1
Cc1cc(-c2ncc(C)[nH]2)nc(CC2CCN(C(=O)C3CCC3)CC2)n1	-2	8	3	0	0
COc1ccc(-c2n[nH]c(-c3nc4ccccc4c(=O)[nH]3)n2)cc1	-2	0	-113	-14	-139
Cc1nc(N2CCCC2)ncc1-c1cc(=O)[nH]c(NCCc2ccccc2)n1	15	5	0	13	4
Cc1ccc(NC(=O)CSc2ccccc2C(=O)Nc2ccc3c(c2)NC(=O)C(C)O3)cc1 (stereo not drawn)	-8	-8	-1	37*	-2
CCOC(=O)c1cnc(Nc2ccccc2OC)c2ccccc12	-2	-23	-6	-11	-4
Cc1cccc(CCN2C(=O)CCc3c(C)nc(C4CCCNC4)nc32)c1 (stereo not drawn)	0	16	33*	-2	4
CCC(=O)Nc1nc2cc(NC(=O)Nc3cc(C)cc(C)c3)ccc2s1	32*	31*	12	60*	-2
CSC1SCC2C(=O)N(C)C(C(C)C(C)C)C(=O)OCC(NC(=O)c3cnc4ccccc4n3)C(=O)NC(C)C(=O)N(C)C1C(=O)N(C)C(C(C)C(C)C)C(=O)OCC(NC(=O)c1cnc3ccccc3n1)C(=O)NC(C)C(=O)N2C (stereo not drawn)	38*	2	18	14	7
O=C(Oc1coc(CSc2ncccn2)cc1=O)c1c(F)cccc1Cl	0	2	-4	29	0
